PubChem BioAssay AID1259313 (Sanford-Burnham Center for Chemical Genomics, 2017)
About 8,500 (2.5%) of roughly 340,000 compounds were called active. The sample as a whole holds a higher share of actives than the screen did. A number with no mark means an inactive call.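 The calls were made as follows: active = melting temperature shift of at least 10% of the positive control shift, at one fixed dose; inactive = the rest.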

Tested on: Glutamate receptor ionotropic, NMDA 3A (GRIN3A) ligand-binding domain
Assay: NR3A LBD thermal stabilization by compounds – biophysical, differential scanning fluorimetry, uHTS, primary screen (AID 1259313)
Conditions: at 25 µM, stronger effect = higher value, 0% = protein alone, 100% = glycine-bound protein

Compound	Tm shift relative to glycine control
CC1(C)CC(CNCCC(c2ccc(F)cc2)c2ccco2)CCO1 (configuration not stated)	0.16%
Cc1nc2ccccc2nc1N/N=C/c1ccc(O)cc1O	34.3% (active)
Clc1ccc2nc(CSc3ccccc3)cn2c1	0.36%
c1ccc(COc2ccccc2CNCc2cccnc2)cc1	-0.7%
Cc1cccc(NC(=O)C2CCN(C(=O)NC3CCCCC3)CC2)c1	-0.18%
Cc1noc(C)c1-c1ccc2ncnc(NC(C)c3ccco3)c2c1 (configuration not stated)	-0.81%
Cc1ccc(-c2cc(C(=O)NN)n[nH]2)o1	-1.08%
CCOC(=O)c1cc(=O)c2ccc(OCc3ccccc3)cc2o1	2.08%
O=C(O)c1ccccc1N=N/C(=N/Nc1cc(S(=O)(=O)O)ccc1O)c1ccccc1	25.2% (active)
O=C(CNCCO)NC12CC3CC(CC(C3)C1)C2	-0.61%
CC(Oc1ccccc1[N+](=O)[O-])C(=O)N/N=C/c1ccoc1 (configuration not stated)	-0.52%
Cc1cc(C)nc(SCc2cn3c(C)cc(C)nc3n2)n1	-0.2%
CCCCn1c(N)c(N(CC)C(=O)c2ccccc2C(F)(F)F)c(=O)[nH]c1=O	-1.66%
COc1ccc(NC(=O)Nc2ccc3nsnc3c2)cc1	33.6% (active)
Cc1ccc(NC(=O)Nc2ccccc2)c(Br)c1	-0.75%
COc1cc(C#Cc2ccc3cc(CCCO)oc(=O)c3c2)cc(OC)c1	-0.81%
CCCCc1ccc(NC(=O)CN2C(=O)NC(Cc3ccccc3)C2=O)cc1 (configuration not stated)	38.2% (active)
NS(=O)(=O)c1ccc(NC(=O)COC(=O)CCc2c[nH]c3ccccc23)cc1	-3.19%
COc1ccc(NC(=O)C(=O)NCC(=O)Nc2cccc(C(F)(F)F)c2)cc1	7.67%
COc1ccc(C(=O)Oc2cc(/C=N/NS(=O)(=O)c3ccc(C)cc3)ccc2OC)cc1	14.3% (active)
CCC(=O)Nc1sc(C(=O)Nc2ccccc2)c(C)c1C(=O)OC	2.03%
NC(=O)Cc1ccc2sc(-c3ccccc3)nc2c1	-2.6%
COc1ccc(C(=O)NCc2nnc(SCC(=O)Nc3cccc(OC)c3)o2)cc1	-1.39%

Compound	Tm shift relative to glycine control
Cc1cc(NC(=O)C(C)SCC(=O)Nc2cccc(S(=O)(=O)N3CCCCCC3)c2)no1 (configuration not stated)	-1.57%
COc1ccc(N2CCN(CCCNC(=O)C3CCN(S(=O)(=O)N4CCOCC4)CC3)CC2)cc1	1.84%
COc1cc2c(cc1OC)C(C(=O)Nc1cc(C)c(OC)c(C)c1)CC(=O)N2 (configuration not stated)	0.68%
Cc1cccc(OCCC(=O)OCc2csc(CC(=O)Nc3ccccc3C)n2)c1	-1.22%
S=C(Nc1ccc(Br)cc1)NC1CCN(Cc2ccccc2)CC1	-2.33%
Cc1cc(C(=O)COc2ccc(Br)cc2F)c(C)n1C1CC1	1.06%
Cc1cccc(C(=O)NCC(=O)OCC(=O)N(C)CC(=O)Nc2ccccc2Cl)c1	-0.85%
CC(C)(C)NC(=O)CN(Cc1cccs1)C(=O)CNS(=O)(=O)c1ccccc1	-2.34%
COc1ccc2nc(Nc3nc4ccc(NC(C)=O)cc4s3)sc2c1	25.2% (active)
CC(C(=O)Nc1ccc(S(=O)(=O)N2CCCC2)cc1)N(C)Cc1ccc(F)cc1 (configuration not stated)	-1.56%
COc1cc(NC(=O)CSC(=S)N2CCCC2)c(OC)cc1Cl	-1.06%
C[C@@H]1ON(C)[C@H]2C[C@H]3c4cc(N5CCN(C)CC5)ccc4CCN3C(=O)[C@@H]12	2.38%
Oc1ccc(N=Cc2sc3ccccc3c2Cl)cc1	15.5% (active)
Cc1ccc(S(=O)(=O)N(C)c2nc3ccccc3n3c(C(C)C)nnc23)cc1	1.79%
Cc1ccc(CN2CCC(N3CCC(C(=O)NCC4CCCO4)CC3)CC2)o1 (configuration not stated)	0.34%
CCN1C(=O)[C@H]2[C@@H](c3ccc(-c4ccc(OC)cc4)cc3)N[C@@](Cc3ccccc3)(C(=O)OC)[C@H]2C1=O	-3.39%
O=C(CN1CCOCC1)Nc1c2c(nc3c1CCC3)CCC2	10.2% (active)
CCOC(=O)c1ccc(-c2ccc(C(=O)Nc3cccnc3)o2)cc1	-18.8%
Cc1ccc(NC(=O)CC2C(=O)N(Cc3ccccc3)C(=S)N2NC(=O)c2cccc(F)c2)c(C)c1 (configuration not stated)	19.1% (active)
Cc1csc(=O)n1CCC(=O)OCC(=O)NNC(=O)c1ccc(Br)cc1	-0.85%
Cc1cc(Cl)ccc1OCCCC(=O)Nc1cccc(-n2cnnn2)c1	4.11%
COc1ccc(-c2cn[nH]c2-c2ccc(OC)cc2)cc1	0%
CCN(CC(=O)NC(C)C)C(=O)c1cc(S(=O)(=O)N2CCCCC2)ccc1N1CCCCC1	-0.99%

Compound	Tm shift relative to glycine control
COc1ccccc1Cn1c(C)nnc1-c1cnn(C)c1N	1%
O=C(/C=C/c1ccc(F)cc1)Nc1cccc(S(=O)(=O)Nc2cccc(C(F)(F)F)c2)c1	1.46%
O=C(NCc1ccccc1)C(c1ccccc1)N(C(=O)c1csnn1)c1ccc(F)cc1 (configuration not stated)	-0.6%
COc1ccc(OC)c(NC(=O)C2CCCN2S(=O)(=O)c2cccc3nsnc23)c1 (configuration not stated)	13.4% (active)
O=C(c1ccc(-n2cnnn2)cc1)N1CCN(C(c2ccccc2)c2ccccc2)CC1	-0.38%
CCOc1cc(C=NNC(=O)CCCC(=O)NN=Cc2ccc(O)c(OCC)c2)ccc1O	1.26%
CC[C@]12c3[nH]c4cc(CCC(=O)N(C)C)ccc4c3CCN1C(=O)[C@@H](CC(=O)NCC13CC4CC(CC(C4)C1)C3)C[C@@H]2C(=O)N1CCN(C(=O)C2CC2)CC1	-2.56%
COc1ccc(OCC(=O)OCCN(C)C)cc1	-1.53%
COc1ccc(S(=O)(=O)N2CCOCC2)cc1NC(=O)CSc1nnc(NC2CC2)s1	1.84%
COc1cccc(NC(=O)C(Sc2nc3ccccc3c(=O)n2CC(C)C)c2ccccc2)c1 (configuration not stated)	5.55%
CCN1C(=O)[C@H]2[C@@H](c3ccc(-c4ccc(F)cc4)cc3)N[C@@](Cc3ccccc3)(C(=O)OC)[C@H]2C1=O	1.35%
CC1CCCN(C(=O)c2cc(-c3ccco3)nc3ccccc23)C1 (configuration not stated)	1.06%
O=C(NCCCN1CCOCC1)C1CCCN(S(=O)(=O)N2CCCCC2)C1 (configuration not stated)	-1.39%
COc1ccc(Cl)cc1NC(=O)COc1ccc2c(c1)OCO2	-1.71%
COc1ccc(N2CCN(C(=S)Nc3ccc(S(N)(=O)=O)cc3)CC2)cc1	1.93%
O=C(NN=Cc1ccccc1O)C(=O)NN=Cc1ccccc1O	-0.25%
Brc1ccc(-c2csc(N/N=C/c3cccnc3)n2)cc1	3.34%
Oc1c(Br)cc(/C=N/NC(=S)NCC2CCCO2)cc1Br (configuration not stated)	1.71%
CCCC1=Nc2cc(C(=O)NCc3ccco3)ccc2Sc2ccccc21	-20.6%
O=C(Nc1ccc(N2CCN(C(=O)C3CC3)CC2)cc1)c1cccs1	0.36%
COc1ccc(Cl)cc1NS(=O)(=O)c1cccc(C(=O)NC2CCC(O)CC2)c1 (configuration not stated)	0.97%
C#CCOCCOCCOCCNc1nc(N2CCN(C(=O)CCCCCCCCCCNC(=O)Cn3cc(CCCCCN)nn3)CC2)nc(N2CCN(C(=O)CCCCCCCCCCNC(=O)[C@H](CO)n3cc(CCCSC)nn3)CC2)n1	14.2% (active)
O=c1c2ccccc2nc2n1C(CSc1ccc(F)cc1)CN2 (configuration not stated)	-3.8%

Compound	Tm shift relative to glycine control
CCOc1ccc2nc(C(=O)N3CCCC(C)C3)sc2c1 (configuration not stated)	3.03%
CCOc1ccc(/C(O)=C2\C(=O)C(=O)N(c3ccc(OC)cc3)C2c2ccccc2[N+](=O)[O-])cc1 (configuration not stated)	-0.41%
O=C(N/N=C/c1ccc(Cl)cc1)c1nc2ccc([N+](=O)[O-])cc2c(=O)[nH]1	1.51%
COC(=O)Nc1ncc(CN2C(=O)c3ccccc3C2=O)s1	13.7% (active)
Cc1cccc(C(=O)N2CCN(S(=O)(=O)N3CCCCC3)CC2)c1	11.1% (active)
CCCn1c(C)cc(-c2csc(NC(=O)CCc3nc4ccccc4c(=O)[nH]3)n2)c1C	-0.45%
Cc1cccc2nc(CNc3ccc(F)cc3)cn12	-1.65%
COc1ccc(NC(=O)c2cn(-c3ccccc3)nc2SC)cc1	18.1% (active)
S=C(NCc1ccc(Cl)cc1)NC12CC3CC(CC(C3)C1)C2	15.2% (active)
O=C1CCC(C(=O)N2CCCCO2)CN1Cc1cccc(C(F)(F)F)c1 (configuration not stated)	0.67%
CCOc1ccccc1NC(=O)Cn1nnc(C(=O)NCc2cccs2)c1N	-0.84%
CC(=O)NC(Cc1c[nH]c2ccccc12)C(=O)NCCc1ccccc1 (configuration not stated)	1.08%
O=C(CSc1nnc(-c2ccncc2)o1)NCc1ccc(Cl)cc1	1.65%
O=C(C1CCCN(S(=O)(=O)c2ccccc2)C1)N1CCN(c2ccc(F)cc2)CC1 (configuration not stated)	-0.26%
COc1ccccc1NC(=O)c1cc(N2C(=O)C3C4CCC(C4)C3C2=O)ccc1Cl (configuration not stated)	-3.68%
COc1cccc(CN(C)CC(O)COC(c2ccccc2)c2ccccc2C)c1 (configuration not stated)	-2.39%
O=C(/C=C\c1ccc2c(c1)OCO2)NC1(C(=O)Nc2ccc3c(c2)OCCO3)CCCCC1	-13.2%
COc1cc(CO)c(C2(CO)CCCC2)cc1OC	-9.65%
Cc1ccc(-c2nnc(-c3ccc(NC(=O)c4cccs4)cc3)o2)cc1	22.2% (active)
Cc1oc2c(F)c(F)c(F)c(F)c2c1S(=O)(=O)Nc1cccc(C(F)(F)F)c1	29.7% (active)
COc1ccc(-c2nn(-c3ccccc3)cc2/C=C2/SC(=S)N(CCCC(=O)O)C2=O)c(C)c1	12.5% (active)
COc1cc(OC)cc(C(=O)NC(C(=O)N2CCC2)C(C)C)c1 (configuration not stated)	-1.01%
CC1CN(C(=S)Nc2ccc(S(N)(=O)=O)cc2)CC(C)O1 (configuration not stated)	-1.98%
